“And” between values parts separate entries of the source, which are not always exact repeats. Equal entries are not always repeated. Records with an inconclusive call do not appear. The list shows a part of the results. The source made the active and inactive calls. Unless noted, calls come from the whole dose curve.
Experiments:
[1] = target: Lysosomal acid glucosylceramidase (Homo sapiens) (UniProt P04062); assay: Glucocerebrosidase-p2 (AID 348; in the data active = potency below about 10 µM; note: potency is the fitted concentration of half-maximal effect); conditions: purified GBA, blue fluorogenic substrate, 40 min
Outline: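 Normal human glucocerebrosidase (0.2 nM) with blue fluorogenic substrate (80 uM final) in citrate/phosphate pH 5.9 with 10mM sodium taurocholate, 0.01% tween-20; 40 min RT, NaOH/glycine stop; fluorescence Ex 365/Em 440; AC50 from a titration from 0.6 nM upwards.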

[2] = target: Cytochrome P450 1A2 (Homo sapiens) (UniProt P05177); assay: p450-cyp1a2 (AID 410); conditions: recombinant CYP1A2, luciferin-ME demethylation, luminescence; series mostly up to 11.4 µM; note: potency is the fitted concentration of half-maximal effect;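 for activity change, negative = inhibition: -100% = full effect of reference inhibitor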
Outline: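 Luminescent demethylation readout: Luciferin-ME (100uM, equal to Km) turned over by 20nM CYP1A2 for 60 min at room temperature after NADPH regeneration addition, following 10 min compound preincubation. Normalization used 57 uM furafylline as full inhibition.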

[3] = NFAT Signaling Pathway (AID 444; active = well fitted curve in either direction with a large enough effect, not every such curve was filed as active;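 note: carbachol stimulus at about its EC50 of 1 µM final; % is set by controls: 0 for no effect and ±100 for the full control effect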); conditions: Jurkat NFAT-bla M1, carbachol, beta-lactamase ratio, 5 h
Outline: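 Jurkat cells carrying an NFAT-driven β-lactamase reporter and co-transfected muscarinic M1 receptor were treated with compound plus carbachol (1 uM final, an EC50 level) for 5 h at 37 °C. CCF4 loading followed for 1 h at RT; 460/530 nm ratio gave %activity.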

[4] = target: Glucocorticoid receptor (Homo sapiens) (UniProt P04150); assay: GR-GFP Redistribution (AID 450;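 active = compounds whose dose series gives a full or clear partial fitted curve of increased nuclear translocation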; note: potency is the fitted concentration of half-maximal effect); conditions: U2OS GR-GFP nuclear translocation, laser cytometry, 2 h
[5] = target: Glucocorticoid receptor (Homo sapiens) (UniProt P04150); assay: GR-EFC Redistribution (AID 451); conditions: CHO-K1 GR-EFC translocation, beta-gal luminescence, 2 h; note: potency is the fitted concentration of half-maximal effect
Outline: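 CHO-K1 cells stably expressing nuclear-localized β-gal enzyme acceptor and GR fused C-terminally to the enzyme donor fragment; ligand-driven nuclear translocation restores β-gal by complementation. Compounds titrated up to 46 uM final, 2 h at 37 °C; luminescence read.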

[6] = qHTS Assay for Inhibitors of Fructose-1,6-bisphosphate Aldolase from Giardia Lamblia: Coupling assay counterscreen confirmation (AID 2795; active = well fitted curve in the direction sought with a large enough effect; an effect the other way counts as inactive or inconclusive; note: % is set by controls: 0 for no effect and ±100 for the full control effect; nearly all actives have a fitted effect of over 55% in size); conditions: GAPDH coupling enzyme counterscreen, biochemical; series mostly up to 57.5 µM
Outline: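 Compounds at up to 57.5 uM final tested against the coupling enzymes and resorufin-type fluorescent detection only, aldolase omitted. Ex 525 nm/em 598 nm read after 10 min enzyme-compound and 20 min substrate incubations, room temperature.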

[7] = target: 3',5'-cyclic-AMP phosphodiesterase 4B (Homo sapiens) (UniProt Q07343); assay: qHTS Assay for Inhibitors of PDE-IV (AID 607; active = well fitted activation curve with a large enough effect in the main read-out, with a control signal flat, not every such curve was filed as active; note: % of control where 0% means no effect); conditions: HEK293 ACTOne CNG channel cells, membrane potential fluorescence; series mostly up to 22.9 µM
Outline: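 HEK293 ACTOne cells with CNG channel (1000/well), endogenous PDE4; membrane potential dye, compounds up to 22.9 uM final. Fluorescence Ex 535/Em 590; RO 20-1724 (100 uM final) as reference.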

[8] = qHTS assay to identify small molecules that stimulate interleukin-8 (IL-8) secretion (AID 651758; active = well fitted activation curve with a large enough effect in the signal ratio; the % refers to the signal ratio; note: 0% is about no effect); conditions: HTRF ratio (665/615); series mostly up to 92.2 µM
Outline: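 Quantitative HTS in THP-1 monocytic cells at 2000 cells per well, with 16 hrs compound incubation at 37 C. IL-8 in the medium was then quantified by HTRF immunoassay, read after 1-3 hrs at room temperature.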

[9] = target: Cytochrome P450 3A4 (Homo sapiens) (UniProt P08684); assay: qHTS Assay for Activators of Cytochrome P450 3A4 (AID 885; active = well fitted curve in the direction sought with a large enough effect; an effect the other way counts as inactive or inconclusive; note: nearly all actives have a fitted effect of over 65% in size); conditions: recombinant CYP3A4, Luciferin-PPXE luminescence, 60 min; series mostly up to 11.4 µM
Outline: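 Human CYP3A4 dealkylates Luciferin-PPXE to luciferin, which luciferase detection converts to light. Substrate was at its KM (25uM), buffer 200mM KPO4, reaction 60 min at RT.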

[10] = target: Ubiquitin carboxyl-terminal hydrolase 1 (Homo sapiens) (UniProt O94782); assay: Inhibitors of USP1/UAF1: Pilot qHTS (AID 504865; active = well fitted curve in the direction sought with a large enough effect; an effect the other way counts as inactive or inconclusive; note: nearly all actives have a fitted effect of over 35% in size; note: potency is the fitted concentration of half-maximal effect;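 for activity change, negative = inhibition: rhodamine fluorescence freed from ubiquitin-rhodamine substrate followed over time; top concentration of the series differs between compounds; % is set by controls: 0 for no effect and ±100 for the full control effect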); conditions: purified USP1/UAF1, Ub-rhodamine cleavage fluorescence; series mostly up to 114 µM
Outline: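 Kinetic fluorescence assay: 1nM USP1/UAF1, 15 min compound preincubation, then 150nM Ub-Rho; 480/540 nm.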

[11] = qHTS profiling for inhibitors of Plasmodium falciparum proliferation (AID 504749; active = well fitted curve in the direction sought with a large enough effect; an effect the other way counts as inactive or inconclusive; note: potency is the fitted concentration of half-maximal effect;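 for activity, negative = inhibition: 0% = DMSO vehicle and full inhibition = artemisinin control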; for all read-outs here: nearly all actives have a fitted effect of over 60% in size); conditions: P. falciparum in erythrocytes, SYBR Green DNA, 72 h; for activity, negative = inhibition: at 28.7 µM (top of the series)
Outline: (§1)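 Quantitative HTS: compounds pinned into medium, infected erythrocytes added (0.3% parasitemia, 2.5% hematocrit), 72 h culture at 37 C under 5% CO2. Saponin/Triton lysis with SYBR Green I, overnight RT, then fluorescence read.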

CP192 = assay: as above; conditions: P. falciparum in erythrocytes, SYBR Green DNA, 72 h; series mostly up to 28.7 µM
Outline: as §1

CP203 = assay: as above; conditions: P. falciparum in erythrocytes, SYBR Green DNA, 72 h; series mostly up to 28.7 µM
Outline: as §1

DFO2036 = assay: as above; conditions: P. falciparum in erythrocytes, SYBR Green DNA, 72 h; series mostly up to 28.7 µM
Outline: as §1

PC49 = assay: as above; conditions: P. falciparum in erythrocytes, SYBR Green DNA, 72 h; series mostly up to 28.7 µM
Outline: as §1

[12] = at 7.69 µM (top of the series) unless noted

Sequence of Ubiquitin carboxyl-terminal hydrolase 1 (Homo sapiens) (O94782 whole entry, looked up): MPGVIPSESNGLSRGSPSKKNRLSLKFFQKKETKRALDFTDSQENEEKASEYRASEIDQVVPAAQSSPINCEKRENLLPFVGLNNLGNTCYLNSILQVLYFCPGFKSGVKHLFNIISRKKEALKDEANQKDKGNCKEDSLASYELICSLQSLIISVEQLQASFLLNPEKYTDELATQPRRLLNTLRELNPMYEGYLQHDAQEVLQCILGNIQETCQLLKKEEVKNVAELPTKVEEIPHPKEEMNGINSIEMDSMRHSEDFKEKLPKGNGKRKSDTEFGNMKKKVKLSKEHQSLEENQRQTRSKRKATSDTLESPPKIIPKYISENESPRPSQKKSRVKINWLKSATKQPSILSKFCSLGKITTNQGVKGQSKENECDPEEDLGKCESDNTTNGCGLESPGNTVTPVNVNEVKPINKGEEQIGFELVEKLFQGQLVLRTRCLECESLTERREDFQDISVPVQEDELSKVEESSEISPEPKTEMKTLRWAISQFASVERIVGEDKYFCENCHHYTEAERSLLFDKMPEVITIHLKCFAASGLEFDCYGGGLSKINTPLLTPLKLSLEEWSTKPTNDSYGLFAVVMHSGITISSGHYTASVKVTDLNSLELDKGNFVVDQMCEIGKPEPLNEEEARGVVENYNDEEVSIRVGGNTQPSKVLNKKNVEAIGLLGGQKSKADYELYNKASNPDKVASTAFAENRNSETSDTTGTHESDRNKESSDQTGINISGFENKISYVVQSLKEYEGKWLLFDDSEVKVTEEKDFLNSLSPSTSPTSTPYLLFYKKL
Sequence of Lysosomal acid glucosylceramidase (Homo sapiens) (P04062 whole entry, looked up): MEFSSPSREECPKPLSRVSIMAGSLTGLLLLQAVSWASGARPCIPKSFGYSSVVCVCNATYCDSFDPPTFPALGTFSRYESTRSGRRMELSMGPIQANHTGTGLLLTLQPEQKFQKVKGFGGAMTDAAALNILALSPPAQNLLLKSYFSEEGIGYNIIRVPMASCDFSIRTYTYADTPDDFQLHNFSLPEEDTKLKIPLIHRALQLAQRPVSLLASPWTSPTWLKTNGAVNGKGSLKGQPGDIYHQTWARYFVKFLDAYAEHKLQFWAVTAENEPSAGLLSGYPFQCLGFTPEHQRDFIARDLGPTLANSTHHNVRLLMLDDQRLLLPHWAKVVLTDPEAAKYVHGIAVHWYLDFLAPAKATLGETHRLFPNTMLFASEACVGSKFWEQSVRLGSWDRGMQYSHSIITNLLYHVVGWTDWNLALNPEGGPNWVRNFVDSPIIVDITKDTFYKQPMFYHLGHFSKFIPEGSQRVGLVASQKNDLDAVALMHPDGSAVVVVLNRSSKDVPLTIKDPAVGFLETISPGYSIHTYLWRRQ
Sequence of 3',5'-cyclic-AMP phosphodiesterase 4B (Homo sapiens) (Q07343 whole entry, looked up): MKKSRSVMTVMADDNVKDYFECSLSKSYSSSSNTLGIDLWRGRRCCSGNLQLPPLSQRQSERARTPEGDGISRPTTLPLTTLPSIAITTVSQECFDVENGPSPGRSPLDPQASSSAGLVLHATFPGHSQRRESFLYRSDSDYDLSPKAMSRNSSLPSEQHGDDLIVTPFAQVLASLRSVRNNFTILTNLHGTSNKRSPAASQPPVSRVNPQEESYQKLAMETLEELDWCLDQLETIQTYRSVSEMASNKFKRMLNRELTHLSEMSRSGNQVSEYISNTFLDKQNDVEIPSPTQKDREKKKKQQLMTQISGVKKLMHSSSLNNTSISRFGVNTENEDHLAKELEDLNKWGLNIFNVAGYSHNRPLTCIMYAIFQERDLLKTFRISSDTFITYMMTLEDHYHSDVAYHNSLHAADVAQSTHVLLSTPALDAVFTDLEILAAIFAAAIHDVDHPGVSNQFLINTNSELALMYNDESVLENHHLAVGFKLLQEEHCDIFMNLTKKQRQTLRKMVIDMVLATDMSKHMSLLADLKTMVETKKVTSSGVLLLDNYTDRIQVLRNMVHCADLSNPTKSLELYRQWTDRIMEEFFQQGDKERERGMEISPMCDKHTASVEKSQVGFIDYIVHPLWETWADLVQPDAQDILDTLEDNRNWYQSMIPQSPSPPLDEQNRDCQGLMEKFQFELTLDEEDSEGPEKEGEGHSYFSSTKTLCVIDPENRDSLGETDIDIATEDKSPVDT
Sequence of Glucocorticoid receptor (Homo sapiens) (P04150 whole entry, looked up, the tested form may be a part): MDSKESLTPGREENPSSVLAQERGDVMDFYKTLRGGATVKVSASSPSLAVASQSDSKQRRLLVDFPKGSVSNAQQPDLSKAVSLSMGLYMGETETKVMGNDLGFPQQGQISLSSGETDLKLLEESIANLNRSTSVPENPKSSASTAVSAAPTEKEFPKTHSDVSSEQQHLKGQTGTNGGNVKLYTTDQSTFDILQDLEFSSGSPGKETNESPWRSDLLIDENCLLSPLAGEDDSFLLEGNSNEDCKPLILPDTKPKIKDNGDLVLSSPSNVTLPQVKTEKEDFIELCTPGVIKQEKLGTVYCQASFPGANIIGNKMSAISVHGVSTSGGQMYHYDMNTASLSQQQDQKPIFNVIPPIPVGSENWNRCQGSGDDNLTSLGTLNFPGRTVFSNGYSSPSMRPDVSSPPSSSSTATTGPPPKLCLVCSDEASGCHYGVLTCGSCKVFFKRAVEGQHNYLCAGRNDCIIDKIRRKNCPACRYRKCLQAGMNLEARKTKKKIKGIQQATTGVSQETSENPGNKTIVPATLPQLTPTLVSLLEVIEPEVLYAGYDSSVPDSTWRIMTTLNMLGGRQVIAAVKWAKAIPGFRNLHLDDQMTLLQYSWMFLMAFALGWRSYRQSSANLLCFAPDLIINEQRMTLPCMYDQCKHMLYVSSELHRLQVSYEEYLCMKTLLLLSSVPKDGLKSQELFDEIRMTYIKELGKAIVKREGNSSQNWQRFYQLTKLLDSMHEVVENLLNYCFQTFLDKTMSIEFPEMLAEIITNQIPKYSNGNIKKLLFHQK
Sequence of Cytochrome P450 3A4 (Homo sapiens) (P08684 whole entry, looked up): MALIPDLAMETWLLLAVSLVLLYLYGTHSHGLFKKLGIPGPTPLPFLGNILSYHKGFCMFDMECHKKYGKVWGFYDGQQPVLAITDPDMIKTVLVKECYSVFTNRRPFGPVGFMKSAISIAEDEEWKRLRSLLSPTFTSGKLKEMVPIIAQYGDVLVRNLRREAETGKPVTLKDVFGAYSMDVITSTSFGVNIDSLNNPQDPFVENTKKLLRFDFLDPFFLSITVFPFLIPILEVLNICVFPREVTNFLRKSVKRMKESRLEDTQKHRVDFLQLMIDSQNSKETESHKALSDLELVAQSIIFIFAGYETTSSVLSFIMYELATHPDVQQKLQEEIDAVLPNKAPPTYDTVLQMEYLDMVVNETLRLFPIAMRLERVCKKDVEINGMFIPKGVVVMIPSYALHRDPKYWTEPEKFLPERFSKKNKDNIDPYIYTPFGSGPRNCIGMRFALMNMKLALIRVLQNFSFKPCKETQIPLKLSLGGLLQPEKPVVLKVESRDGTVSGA
Sequence of Cytochrome P450 1A2 (Homo sapiens) (P05177 whole entry, looked up): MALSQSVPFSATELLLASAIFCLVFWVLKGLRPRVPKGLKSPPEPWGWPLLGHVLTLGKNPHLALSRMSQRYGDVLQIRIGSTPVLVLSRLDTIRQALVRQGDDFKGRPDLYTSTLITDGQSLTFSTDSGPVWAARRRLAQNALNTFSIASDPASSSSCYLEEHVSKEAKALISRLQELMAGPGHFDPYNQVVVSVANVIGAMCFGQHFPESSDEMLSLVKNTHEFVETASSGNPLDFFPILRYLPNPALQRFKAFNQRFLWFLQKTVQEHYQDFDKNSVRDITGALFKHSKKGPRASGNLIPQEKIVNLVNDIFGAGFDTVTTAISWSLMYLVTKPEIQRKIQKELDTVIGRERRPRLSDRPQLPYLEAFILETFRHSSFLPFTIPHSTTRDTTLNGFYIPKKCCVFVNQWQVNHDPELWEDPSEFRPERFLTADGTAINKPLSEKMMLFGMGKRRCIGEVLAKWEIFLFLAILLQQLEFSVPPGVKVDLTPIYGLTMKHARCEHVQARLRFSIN

C/C(=N/O)[C@@H]1C[C@H](CC(=O)O)C1(C)C
inactive: Potency [1] > 11.4 µM | Potency [2] | activity change, negative = inhibition [3, 12] 9.94% | Potency [4] > 46 µM | Potency [5] > 9.22 µM

CC(C)(N=NC(C)(C)C1=NCCN1)C1=NCCN1
inactive: Potency [1] > 11.4 µM | Potency [2] | activity change, negative = inhibition [3, 12] 7.08% | Potency [4] > 46 µM | Potency [5] > 9.22 µM

Cn1nnc(NC(=S)NC(=O)c2ccccc2)n1
inactive: outcome [6]

Cc1cc(C)c2c(=O)[nH]c(SCC(=O)Nc3ccc(Br)cc3)nc2n1
inactive: outcome [6]

O=C(O)c1cc(N=Nc2ccc([N+](=O)[O-])cc2)ccc1O
inactive: Potency [1] > 11.4 µM | activity change, negative = inhibition [2] -15.3% [at 2.29 µM] | activity change, negative = inhibition [3, 12] 28.6% | Potency [4] > 46 µM | Potency [5] > 9.22 µM | Potency [7] | Potency [8]

COc1ccccc1-c1nc(NCc2ccccc2)c2ccccc2n1
active: Potency [2] 0.398 µM | Potency [10] 11.2 µM
inactive: Potency [1] > 11.4 µM | activity change, negative = inhibition [3, 12] -19.4% | Potency [4] > 46 µM | Potency [5] > 46 µM | Potency [9]

C[C@]12CC[C@H]3c4ccc(O)cc4CC[C@@H]3[C@H]1CC[C@@H]2OC(=O)CCC1CCCC1
inactive: Potency [1] > 11.4 µM | Potency [2] | activity change, negative = inhibition [3, 12] -0.474% | Potency [4] > 46 µM | Potency [5] > 9.22 µM | Potency [7] | activity, negative = inhibition ([11]; parasite line A) 5.91% | activity, negative = inhibition ([11]; parasite line B) 2.07% | Potency (CP192) | Potency (CP203) | Potency (DFO2036) | Potency (PC49)

CN1C(=O)/C(=C\c2ccc(-c3ccccc3)o2)SC1=S
inactive: outcome [6]

CN(C)c1ccc(-c2cc(NCc3ccccc3)ncn2)cc1
active: Potency [2] 1 µM
inactive: Potency [1] > 11.4 µM | activity change, negative = inhibition [3, 12] 12.6% | Potency [4] > 46 µM | Potency [5] > 46 µM | Potency [7] | Potency [9] | Potency [10]

CSc1n[nH]c(=S)n1N
inactive: outcome [6]

Cc1cn([C@H]2C[C@H](N=[N+]=[N-])[C@H](CO)O2)c(=O)[nH]c1=O
inactive: Potency [1] > 11.4 µM | activity change, negative = inhibition ([3]; at 7.69 µM (top of the series)) 5.39% | activity change, negative = inhibition ([3]; at 38 µM (top of the series)) -4.43% | Potency [4] > 46 µM | Potency [5] > 46 µM and > 9.22 µM | Potency [7] | Potency [10] | activity, negative = inhibition ([11]; parasite line A) 7.02% | activity, negative = inhibition ([11]; parasite line B) 2.08% | Potency (CP192) | Potency (CP203) | Potency (DFO2036) | Potency (PC49)

O=C(CN1CCN(Cc2ccccc2)CC1)Nc1ccc(F)c(F)c1
inactive: outcome [6]

Cc1nc2cnc(OCc3ccccc3)nc2n(Cc2ccc(F)cc2)c1=O
active: Potency [2] 7.94 µM
inactive: Potency [1] > 11.4 µM | activity change, negative = inhibition [3, 12] -22.3% | Potency [4] > 9.22 µM | Potency [5] > 46 µM

N=C(N)SCCc1ccncc1
inactive: Potency [1] > 11.4 µM | activity change, negative = inhibition [2] -17.8% [at 2.29 µM] | activity change, negative = inhibition [3, 12] -0.295% | Potency [4] > 46 µM | Potency [5] > 9.22 µM | Potency [7]

CC(=O)/C(=N\N=C(N)N)c1ccccc1
inactive: Potency [1] > 11.4 µM | activity change, negative = inhibition [2] -17.2% [at 2.29 µM] | activity change, negative = inhibition [3, 12] -0.66% | Potency [4] > 46 µM | Potency [5] > 9.22 µM

CN(N=O)c1ccc(/C=C\c2ccnc3ccccc23)cc1
inactive: Potency [1] > 11.4 µM | activity change, negative = inhibition [3, 12] 7.28% | Potency [4] > 46 µM | Potency [5] > 9.22 µM
active: Potency [2] 0.158 µM

O=C(O)CCC(=O)c1ccc(Cl)cc1
inactive: Potency [1] > 11.4 µM | Potency [2] | activity change, negative = inhibition [3, 12] -7.55% | Potency [4] > 46 µM | Potency [5] > 9.22 µM

COc1cccc(Cn2c(=O)c(C)nc3cnc(Oc4cccc(Cl)c4)nc32)c1
active: Potency [2] 25.1 µM
inactive: Potency [1] > 11.4 µM | activity change, negative = inhibition [3, 12] -7.01% | Potency [4] > 9.22 µM | Potency [5] > 46 µM

COc1ccc2cc1Oc1ccc(cc1)C[C@H]1c3cc(c(OC)cc3CCN1C)Oc1c(OC)c(OC)cc3c1[C@@H](C2)N(C)CC3
inactive: Potency [1] > 11.4 µM | Potency [2] | Potency [4] > 20.6 µM and > 46 µM | Potency [5] > 20.6 µM and > 46 µM and > 9.22 µM | Potency [7] | Potency [10]

CCN(CC(=O)Nc1ccc(S(=O)(=O)N2CCCC2)cc1)CC(=O)Nc1cccc(OC)c1
inactive: outcome [6]

O=C(O)[C@@H](S)[C@H](S)C(=O)O
active: Potency ([11]; parasite line A) 10 µM | Potency ([11]; parasite line B) 7.08 µM | Potency (CP192) 12 µM | Potency (CP203) 10.7 µM | Potency (DFO2036) 8.91 µM | Potency (PC49) 11.2 µM
inactive: Potency [1] > 11.4 µM | Potency [2] | activity change, negative = inhibition [3, 12] -7.29% | Potency [4] > 46 µM | Potency [5] > 9.22 µM | Potency [7]

S=C(Nc1ccc2c(c1)Cc1ccccc1-2)Nc1ccc2c(c1)Cc1ccccc1-2
active: Potency [2] 0.2 µM
inactive: Potency [1] > 11.4 µM | activity change, negative = inhibition [3, 12] 9.24% | Potency [4] > 46 µM | Potency [5] > 9.22 µM

CNc1ncncc1-c1ccc(C(=O)N(C)C)cc1
inactive: Potency [1] > 11.4 µM | activity change, negative = inhibition [3, 12] 7.99% | Potency [4] > 46 µM | Potency [5] > 46 µM | Potency [7] | Potency [9] | Potency [10]
active: Potency [2] 15.8 µM

CCN1CCc2c(C#N)c(NCc3ccccc3)nc(NCCO)c2C1
inactive: activity change, negative = inhibition [3, 12] -11% [at 17.2 µM] | Potency [4] > 20.6 µM

Cc1csc(NC(=O)CN2CCCCCC2)n1
inactive: outcome [6]
